Assay [1] can be described thus: p53 stabilisation in HPV-positive human cells, imaging, p53-positive nuclei imaging, 24 h, 48 h (AID 1508601). To be noted: 24/48 h.
Assay [2] concerns the target Cellular tumor antigen p53 (Homo sapiens) (UniProt P04637). The assay is described as above. The settings on record: 24/48 h, stronger effect = higher value.
Where [3] appears, read: measured here: cell number at 24 h, Library stock concentration: 80 uM.
Where [4] appears, read: measured here: cell number at 24 h, Library stock concentration: 400 uM.
The mark [5] stands for this setting: measured here: cell number at 24 h, Library stock concentration: 2 mM.
The mark [6] stands for this setting: measured here: cell number at 24 h, Library stock concentration: 3.33 mM.
Setting [7] is: measured here: cell number at 24 h, Library stock concentration: 10 mM.
The mark [8] stands for this setting: measured here: cell number at 24 h, concentration not given here.
Setting [9] is: measured here: cell number at 48 h, Library stock concentration: 80 uM.
The mark [10] stands for this setting: measured here: cell number at 48 h, Library stock concentration: 400 uM.
Where [11] appears, read: measured here: cell number at 48 h, Library stock concentration: 2 mM.
Setting [12] is: measured here: cell number at 48 h, Library stock concentration: 3.33 mM.
Where [13] appears, read: measured here: cell number at 48 h, Library stock concentration: 10 mM.
[14] abbreviates: measured here: cell number at 48 h, concentration not given here.
The mark [15] stands for this setting: Library stock concentration: 80 uM.
[16] abbreviates: Library stock concentration: 400 uM.
Where [17] appears, read: Library stock concentration: 2 mM.
Setting [18] is: Library stock concentration: 3.33 mM.
Where [19] appears, read: Library stock concentration: 10 mM.
The mark [20] stands for this setting: measured here: p53 positive nuclei at 24 h, Library stock concentration: 80 uM.
The mark [21] stands for this setting: measured here: p53 positive nuclei at 24 h, Library stock concentration: 400 uM.
Where [22] appears, read: measured here: p53 positive nuclei at 24 h, Library stock concentration: 2 mM.
The mark [23] stands for this setting: measured here: p53 positive nuclei at 24 h, Library stock concentration: 3.33 mM.
[24] abbreviates: measured here: p53 positive nuclei at 24 h, Library stock concentration: 10 mM.
Setting [25] is: measured here: p53 positive nuclei at 24 h, concentration not given here.

Screen size: about 5,700 compounds; about 85 (1%) were called active. The sample holds actives, similar compounds and a random draw of the others, so the mix is not that of the screen. No stated cut-off is given here; in the data, active means p53-positive nuclei above about 36% (passing the limit was not always enough); inactive means the rest.

Sequence of Cellular tumor antigen p53 (Homo sapiens) (P04637 whole entry, looked up): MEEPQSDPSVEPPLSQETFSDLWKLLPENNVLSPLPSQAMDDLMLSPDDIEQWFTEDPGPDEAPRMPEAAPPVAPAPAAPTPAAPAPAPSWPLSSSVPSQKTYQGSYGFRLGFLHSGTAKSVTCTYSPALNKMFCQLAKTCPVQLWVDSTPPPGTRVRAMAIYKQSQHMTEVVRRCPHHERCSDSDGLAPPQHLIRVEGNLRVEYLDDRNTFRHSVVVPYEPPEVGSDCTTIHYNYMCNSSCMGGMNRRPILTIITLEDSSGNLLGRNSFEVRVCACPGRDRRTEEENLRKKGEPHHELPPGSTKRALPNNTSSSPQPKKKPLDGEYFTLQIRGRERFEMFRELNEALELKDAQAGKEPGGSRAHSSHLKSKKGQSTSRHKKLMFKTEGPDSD

As for `O=Nc1c(-c2c(O)[nH]c3cc(Br)ccc23)[nH]c2ccccc12`, the nuclei count, normalised in assay [1] (setting [3]) came to 102%; in assay [1] (setting [4]), 111%; in assay [1] (setting [5]) it was 106%; in assay [1] (setting [6]), 116%; in assay [1] (setting [7]), 63.9%; in assay [1] (setting [8]), 104%. Moreover, the nuclei count, normalised was determined as 106% in assay [1] (setting [9]); 106% in assay [1] (setting [10]); 91.1% in assay [1] (setting [11]); 101% in assay [1] (setting [12]); 46.7% in assay [1] (setting [13]); 113% in assay [1] (setting [14]). Besides, the p53-positive nuclei, normalised in assay [2] (setting [15]) is -0.018% (inactive); in assay [2] (setting [16]) it was 0.858% (inactive); in assay [2] (setting [17]), 4.32% (inactive); in assay [2] (setting [18]) it was 1.69% (inactive); in assay [2] (setting [19]), 89.3% (active); in assay [2] (concentration not given here) it was 0.377% (inactive). In addition, the p53-positive nuclei, normalised in assay [2] (setting [20]) was -0.0496%; in assay [2] (setting [21]), 0.519%; in assay [2] (setting [22]) it was 1.14%; in assay [2] (setting [23]), 0.53%; in assay [2] (setting [24]), 71.9%; in assay [2] (setting [25]) it was 0.0936%.
`O=C1Cc2c([nH]c3ccc(Br)cc23)-c2ccccc2N1`: the nuclei count, normalised in assay [1] (setting [8]) stood at 97.1%; in assay [1] (setting [14]), 104%. Besides, the p53-positive nuclei, normalised in assay [2] (concentration not given here) is -0.0157% (inactive); in assay [2] (setting [25]), 0.0601%.
Regarding `O=C1C(c2c(O)[nH]c3ccccc23)=Nc2ccccc21`, the nuclei count, normalised in assay [1] (setting [6]) turned out to be 97.7%; in assay [1] (setting [12]), 95.2%. Besides, the results for the p53-positive nuclei, normalised in assay [2] (setting [18]) and in assay [2] (setting [23]) were 0.364% (inactive) and -0.221%, respectively.
Take `OCC1OC(n2cnc3c2NC=NCC3O)CC1O` (stereo unspecified): the nuclei count, normalised in assay [1] (measured here: cell number at 24 h, Library stock concentration: 500 nM) was determined as 123%; in assay [1] (measured here: cell number at 24 h, Library stock concentration: 1.5 uM), 117%; in assay [1] (measured here: cell number at 24 h, Library stock concentration: 4.6 uM), 116%; in assay [1] (measured here: cell number at 24 h, Library stock concentration: 13.7 uM), 127%; in assay [1] (measured here: cell number at 24 h, Library stock concentration: 41 uM) it was 122%; in assay [1] (measured here: cell number at 24 h, Library stock concentration: 123 uM), 124%. For the same compound, the nuclei count, normalised came out at 121% in assay [1] (measured here: cell number at 24 h, Library stock concentration: 370 uM); 120% in assay [1] (measured here: cell number at 24 h, Library stock concentration: 1.111 mM); 122% in assay [1] (measured here: cell number at 24 h, Library stock concentration: 3.333 mM); 117% in assay [1] (setting [7]); 119% in assay [1] (measured here: cell number at 48 h, Library stock concentration: 500 nM); 112% in assay [1] (measured here: cell number at 48 h, Library stock concentration: 1.5 uM). The nuclei count, normalised came to 114% in assay [1] (measured here: cell number at 48 h, Library stock concentration: 4.6 uM); 119% in assay [1] (measured here: cell number at 48 h, Library stock concentration: 13.7 uM); 118% in assay [1] (measured here: cell number at 48 h, Library stock concentration: 41 uM); 113% in assay [1] (measured here: cell number at 48 h, Library stock concentration: 123 uM); 117% in assay [1] (measured here: cell number at 48 h, Library stock concentration: 370 uM); 114% in assay [1] (measured here: cell number at 48 h, Library stock concentration: 1.111 mM). In addition, the nuclei count, normalised in assay [1] (measured here: cell number at 48 h, Library stock concentration: 3.333 mM) was found to be 113%; in assay [1] (setting [13]), 114%. Moreover, the p53-positive nuclei, normalised in assay [2] (Library stock concentration: 500 nM) was -0.173% (inactive); in assay [2] (Library stock concentration: 1.5 uM), -0.175% (inactive); in assay [2] (Library stock concentration: 4.6 uM), -0.091% (inactive); in assay [2] (Library stock concentration: 13.7 uM), -0.0972% (inactive); in assay [2] (Library stock concentration: 41 uM), 0.0195% (inactive); in assay [2] (Library stock concentration: 123 uM), 0.029% (inactive). Also, the p53-positive nuclei, normalised in assay [2] (Library stock concentration: 370 uM) is -0.058% (inactive); in assay [2] (Library stock concentration: 1.111 mM), -0.0904% (inactive); in assay [2] (Library stock concentration: 3.333 mM), -0.125% (inactive); in assay [2] (setting [19]), -0.0529% (inactive); in assay [2] (measured here: p53 positive nuclei at 24 h, Library stock concentration: 500 nM) it was -0.0351%; in assay [2] (measured here: p53 positive nuclei at 24 h, Library stock concentration: 1.5 uM), -0.148%. For the same compound, the p53-positive nuclei, normalised is -0.0281% in assay [2] (measured here: p53 positive nuclei at 24 h, Library stock concentration: 4.6 uM); 0.0187% in assay [2] (measured here: p53 positive nuclei at 24 h, Library stock concentration: 13.7 uM); -0.0912% in assay [2] (measured here: p53 positive nuclei at 24 h, Library stock concentration: 41 uM); -0.0944% in assay [2] (measured here: p53 positive nuclei at 24 h, Library stock concentration: 123 uM); -0.0326% in assay [2] (measured here: p53 positive nuclei at 24 h, Library stock concentration: 370 uM); -0.148% in assay [2] (measured here: p53 positive nuclei at 24 h, Library stock concentration: 1.111 mM). Also, the p53-positive nuclei, normalised in assay [2] (measured here: p53 positive nuclei at 24 h, Library stock concentration: 3.333 mM) is -0.0881%; in assay [2] (setting [24]), -0.148%.
With `CC(C)CC(NC(=O)C(Cc1ccccc1)NC(=O)c1cnccn1)B(O)O` (stereo unspecified), the nuclei count, normalised stood at 47.9% in assay [1] (setting [6]) and 41.9% in assay [1] (setting [12]). In addition, the values for the p53-positive nuclei, normalised in assay [2] (setting [18]) and in assay [2] (setting [23]) were 106% (active) and 125%, respectively.
As for `CC(C)CC(NC(=O)C(O)C(N)Cc1ccccc1)C(=O)O` (stereo unspecified), the nuclei count, normalised in assay [1] (setting [3]) is 115%; in assay [1] (setting [4]) it was 119%; in assay [1] (setting [5]), 104%; in assay [1] (setting [7]), 105%; in assay [1] (setting [9]) it was 111%; in assay [1] (setting [10]), 113%. Further, the nuclei count, normalised in assay [1] (setting [11]) stood at 108%; in assay [1] (setting [13]), 111%. Further, the p53-positive nuclei, normalised in assay [2] (setting [15]) is -0.159% (inactive); in assay [2] (setting [16]), -0.07% (inactive); in assay [2] (setting [17]) it was -0.0155% (inactive); in assay [2] (setting [19]), 0.0117% (inactive); in assay [2] (setting [20]) it was -0.122%; in assay [2] (setting [21]), 0.00728%. The p53-positive nuclei, normalised was -0.122% in assay [2] (setting [22]) and 0.0829% in assay [2] (setting [24]).
As to `CC(C)C[C@H](NC(=O)[C@@H](O)[C@H](N)Cc1ccccc1)C(=O)O`, the nuclei count, normalised in assay [1] (setting [8]) is 97.2%; in assay [1] (setting [14]), 105%. Further, the p53-positive nuclei, normalised in assay [2] (concentration not given here) is -0.0349% (inactive); in assay [2] (setting [25]), -0.0296%.
